# Measurements reported in the OligoGym collection.
# Biological target: HIST1H4B
# Assay: pooled miR-30 sensor sort-seq; sequence = guide strand
# Conditions: shRNA
# Also: reference of the scale not given here.
row,Sequence,sensor-assay potency score (higher = more potent)
1,TCTCCTCATAAATCAAACCGGA,-1.02
2,TACCCAAACCTTTACCGCCTTT,-0.866
3,TTATCCCGCAGCACTTTTCGGT,-0.874
4,ATCCATGGCAGTGACAGTCTTG,-0.826
5,TTGGATGTTATCCCGCAGCACT,-1.27
6,TGACAGTCTTGCGCTTGGCGTG,-1.49
7,TCCTTGACGCTTGAGCGCGTAA,-1.7
8,TATCCCGCAGCACTTTTCGGTG,-1.57
9,TTTGGTGATGCCTTGGATGTTA,0.361
10,AACACCTTGAGAACGCCACGAG,-0.445
11,TAAACCACATCCATGGCAGTGA,0.196
12,AATCAAACCGGAAATTCGCTTA,0.0174

# Biological target: HIST1H4G
# Assay: as above
# Conditions: shRNA
row,Sequence,sensor-assay potency score (higher = more potent)
1,ATATTATCGCTCAGTACCTTGC,-0.774
2,ACATTTTCCAGGAACACCTTGA,-0.0469
3,AGGAACACCTTGAACACCCGGC,-0.945
4,ATTATCGCTCAGTACCTTGCGA,-0.081
5,TTTGAGCACGTAGACCACGGCC,-0.756
6,TTGAGCACGTAGACCACGGCCA,-0.24
7,TTATCGCTCAGTACCTTGCGAT,-0.526
8,AACACCTTGAACACCCGGCGGG,-0.571
9,AATATTATCGCTCAGTACCTTG,-1.22
10,ACACCTTGAACACCCGGCGGGT,-1.05
11,TACCAGATCACATTTTCCAGGA,-0.129
12,TATCGCTCAGTACCTTGCGATG,-1.74
